Bioassay records deposited in PubChem by Broad Institute.
MITF TRPM1 HTS: increases MITF-driven TRPM1 promoter luciferase signal; SK-MEL-5 TRPM1-promoter luciferase, 24 h; % of positive control, neutral wells = 0; activation, % at 12.5 µM; actives 0.75% (n = 300,000); AID 588334;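 active = mean activation of at least 80% with every replicate also reaching 80%; inconclusive = mean reaches 80% but some replicate falls short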;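 note: 0% = neutral control wells and 100% = parthenolide positive control wells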
rRNA inh HTS: selective bacterial rRNA inhibition in E. coli | actives 1.6% (n = 350,000) | E. coli WT GFP vs humanized-ribosome RFP mutants, fluorescence, 24 h; hits give low values; DMSO median 0, no signal -100 | GFP signal change (wild-type ribosome), % (test concentration not listed);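 active = significant combined selectivity score with lowered wild-type GFP, culture density cut under 30%, mutant RFP and density less affected; inactive = any of these conditions unmet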
MLL AF4-AF9 inh: blocks AF4 peptide binding to human AF9 | AlphaScreen, biotin-AF4 peptide binding to FLAG-AF9 | inhibition, % at 10 µM | AID 651704 | actives 0.47% (n = 350,000);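 active = every replicate reaching a set inhibition limit, whatever the replicate mean, cut at about 25% in these data; inconclusive = mean inhibition reaches that limit but some replicates miss it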;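 note: 0% = plate neutral control median and 100% = total signal loss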
Target sequence (P42568 whole entry, looked up): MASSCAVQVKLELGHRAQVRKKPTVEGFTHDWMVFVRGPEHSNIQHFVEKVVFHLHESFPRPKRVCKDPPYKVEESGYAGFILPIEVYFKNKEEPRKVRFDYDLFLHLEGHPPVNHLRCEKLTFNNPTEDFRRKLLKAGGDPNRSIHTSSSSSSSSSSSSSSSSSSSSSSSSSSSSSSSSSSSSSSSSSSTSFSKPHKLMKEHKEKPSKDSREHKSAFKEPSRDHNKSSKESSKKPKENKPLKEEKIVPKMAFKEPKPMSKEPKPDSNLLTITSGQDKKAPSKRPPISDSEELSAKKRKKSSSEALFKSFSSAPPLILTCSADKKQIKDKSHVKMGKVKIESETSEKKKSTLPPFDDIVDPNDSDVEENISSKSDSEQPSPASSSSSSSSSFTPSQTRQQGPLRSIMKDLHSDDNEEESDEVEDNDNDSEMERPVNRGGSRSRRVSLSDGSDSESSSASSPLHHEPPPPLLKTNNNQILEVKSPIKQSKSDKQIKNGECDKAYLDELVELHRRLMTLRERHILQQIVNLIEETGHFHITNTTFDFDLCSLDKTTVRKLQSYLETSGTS
esBAF inh: inhibitors of esBAF chromatin remodeling in mouse ES cells; Bmi1-luciferase knock-in reporter, 24 h; 100% = twice the neutral-well signal; reporter increase, % at 12.5 µM; actives 2% (n = 350,000); AID 602393; in the data active = activation above about 40%; inconclusive = no clear call, values can overlap the other calls;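 note: 0% = median of the plate's neutral control wells and 100% = double that signal; a rise in the Bmi1 reporter signal indicates esBAF inhibition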
Wnt act: activates Wnt/beta-catenin signaling in a reporter cell assay; activator, plate reader; actives 1.2% (n = 300,000); activation, % at 9.35 µM; in the data active = activation above about 30%, passing the limit was not always enough; inconclusive = no clear call, values can overlap the other calls;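 note: 0% = neutral control wells and 100% = positive control wells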
* marks the source's active call; other numbers are inactive results; ? = inconclusive; nt = not tested or not shown. The list is not random: actives were taken first. Their share in the collection is about 3.7%.

SMILES	MITF TRPM1 HTS	rRNA inh HTS	MLL AF4-AF9 inh	esBAF inh	Wnt act
COc1ccc(/C=C/C(=O)NC(=S)N2CCN(c3ccccc3OC)CC2)cc1	nt	nt	-1	77*	22
CCOC(=O)c1c(-c2ccc(OC)cc2)oc2cc(Br)c(O)cc12	10	8	0	-2	3
O=C(Nc1ccccc1)OCc1cc(-c2ccccc2Cl)on1	65	nt	nt	50*	nt
COc1ccc(C(=O)N/N=C(\Cc2ncc[nH]2)c2ccccc2)cc1	6	6	-9	27	13
COc1ccc(-c2nc3cc(C)c(Br)c(C)n3c2CC(C)(C)C)cc1OC	nt	17	2	-8	-4
O=C(NN(c1ccccc1)c1ccccc1)c1ccc([N+](=O)[O-])o1	-44	-29*	5	-6	?
CCCC(=O)Nc1ccc(NC(=O)c2cc3ccccc3o2)c(OC)c1	64	7	-1	53*	2
COc1ccccc1N1CCN(/N=C/c2ccc(Cl)c([N+](=O)[O-])c2)CC1	27	-8	14	44*	9
CC(C)(C)NC(=O)CSCc1c(Cl)cccc1Cl	4	-31*	2	nt	1
COc1ccc2c(c1)C1=NN(/C(C)=C/C(C)=O)C(c3ccc(F)cc3)C1CC2 (configuration not stated)	9	-27	8	nt	nt
O=C(COc1ccc2c(c1)CCC2)NCc1ccc(Cl)cc1	5	-30*	-6	nt	-1
O=C(CSc1cccs1)Nc1cccc2ccccc12	65	4	-5	72*	0
CCNC(=O)c1ccc(NC(=O)CC2SC(N3CCCCC3)=NC2=O)cc1 (configuration not stated)	-5	6	-1	-1	1
O=S(=O)(NCC(c1ccco1)N1CCN(c2ccc(F)cc2)CC1)c1ccc(F)cc1 (configuration not stated)	10	nt	nt	nt	nt
CCOP1(=O)C=C(Sc2ccc([N+](=O)[O-])cc2[N+](=O)[O-])C(C)(C)O1 (configuration not stated)	2	6	0	8	-3
Cc1cc2oc(C(=O)Nc3cccnc3)c(C)c2cc1C	77	12	-4	78*	10
COc1ccc(-c2nc3c4ccccc4ccn3c2Cc2cccc(F)c2)cc1OC	nt	62	4	41*	3
CC(=O)Nc1ccc(NC(=O)/C=C/c2ccc3c(c2)OCO3)cc1	29	8	-1	nt	7
O=C(c1ccccc1)N1CCN(C(=O)c2ccccc2)C1c1ccccc1	2	nt	nt	-4	nt
CC(C)(C)c1csc(NC(=O)c2ccc3nccnc3c2)n1	114*	nt	nt	nt	nt
NC(=O)NC(c1ccccc1)c1cccc2ccccc12 (configuration not stated)	-9	-33*	2	1	1
CCn1c(-c2cc(-c3ccccc3)sc2N)n[nH]c1=S	nt	-30	1	nt	2
CC=Cc1ccc2n(c1=O)C[C@@H]1[C@@H](CO)[C@H](C(=O)NCCCN(C)C)[C@H]2N1Cc1nccs1 (mixture of isomers)	nt	2	-3	nt	nt
COc1ccc(S(=O)(=O)CC(=O)c2cc3cc(Br)ccc3oc2=O)cc1	4	-22*	-1	-2	-1
O=C(N/N=C/c1c[nH]c2ccccc12)c1cc(-c2ccccc2)n[nH]1	-7	-34*	5	nt	-1
SMILES	MITF TRPM1 HTS	rRNA inh HTS	MLL AF4-AF9 inh	esBAF inh	Wnt act
Cc1ccc2cc(NC(=O)Cc3ccccc3)ccc2n1	nt	-12	2	nt	2
Oc1ccccc1C(Nc1nccs1)c1ccc2cccnc2c1O (configuration not stated)	-15	-2	8	-18	0
Cc1ccc(S(=O)(=O)Nc2ccc3c(c2)C(=O)N([C@H](C)CO)C[C@H](C)[C@H](CN(C)Cc2ccc(Cl)c(Cl)c2)OCCCC[C@@H](C)O3)cc1	nt	4	-1	0	nt
CC(/C=C1\SC(=S)N(C(C(=O)O)c2ccccc2)C1=O)=C\c1ccccc1 (configuration not stated)	-2	-27*	-1	nt	12
CS(=O)(=O)c1ccc(Cl)c(NC(=O)COC(=O)CCN2C(=O)C3CC=CCC3C2=O)c1 (configuration not stated)	8	-1	-1	-6	-1
Cc1ccc(OCC(=O)O)c(-n2nc3ccccc3n2)c1	1	nt	nt	-6	nt
CC(CN1CCCCC1)C(=O)NN (configuration not stated)	0	23	0	-4	-4
O=C(Nc1ccc(F)c(Cl)c1)c1cc(-c2ccco2)on1	22	2	-1	-1	38*
Cc1ccc(C)c(S(=O)(=O)Nc2cc3c4c(c2)CCN4C(=O)CC3)c1	9	-2	-1	-11	-1
COc1ccc(N2CCN(C(=O)C3CCCN(c4ncnc5c4nc4n5CCCCC4)C3)CC2)cc1 (configuration not stated)	-7	-26*	11	-6	-1
O=c1oc2ccccc2c2c1ncn2CCN1CCOCC1	nt	nt	nt	3	44*
CCOC(=O)C1CCN(C(=O)Nc2ccc3snnc3c2)CC1	-1	-34	1	nt	0
O=C1CNC(=S)N1CCc1ccc(O)c(O)c1	nt	5	3	nt	50*
C=CCc1ccc(OCCCCN2CC(C)CC(C)C2)c(OC)c1 (configuration not stated)	21	-22*	8	-1	1
COc1ccc2cc(-c3ccccc3F)ncc2c1	66	-25	-4	-13	38*
CSc1ccc(-c2cc3c(c4c2ccn4C)C2CCC3C2)cc1 (configuration not stated)	nt	-5	7	1	-3
COc1ccc(C(=O)COC(=O)c2ccccc2O)c(OC)c1	65	-18*	-2	76*	50*
COc1ccc(S(=O)(=O)Nc2cccc3c2O[C@H](CN(C)Cc2ccc4c(c2)OCO4)[C@H](C)CN([C@H](C)CO)C3=O)cc1	nt	-5	17	4	nt
CC(=O)c1c(C)[nH]c(C(=O)COC(=O)c2nccnc2N)c1C	5	5	2	8	1
CNS(=O)(=O)c1cccc(C(=O)Nc2cccc(Cl)c2)c1	nt	nt	nt	48*	nt
CCOC(=O)c1ccc2nc(C)c(CCC(C)=O)c(Cl)c2c1	nt	nt	nt	63*	nt
CS(=O)(=O)Nc1ccc(-c2cn3cccnc3n2)cc1	7	-4	-1	4	0
C[C@@H]1CN([C@H](C)CO)S(=O)(=O)c2ccc(C#Cc3cccc(F)c3)cc2O[C@H]1CN(C)S(=O)(=O)c1cn(C)cn1	nt	-2	1	3	nt
COc1cc(OC)c2c(c1)OC(=O)CC2c1ccc2c(c1)OCO2 (configuration not stated)	0	-28*	0	-5	-2
COc1ccc(-c2ccc(CCC(=O)O)n2-c2ccccc2O)cc1	-11	0	4	20	-20
Cn1cc(CC(=O)Nc2ccc(Nc3cccnc3)c(Br)c2)c2ccccc21	nt	-16	nt	nt	-5
O=C(C[n+]1cc(-c2ccc(Cl)c(Cl)c2)n2c1CCC2)OCc1ccccc1	8	-14*	4	-7	-2
Cc1ccc(CSc2nc3c(c(N(C)C)n2)CCCC3)cc1	5	nt	nt	-2	nt
O=C(c1cnc(N2CCN(c3ccccn3)CC2)c2ccccc12)N1CCN(c2cccc(Cl)c2)CC1	-21	4	0	-28	-5
